Experimental data taken from the supplement of paper PMC9262897, “Low-cost anti-mycobacterial drug discovery using engineered E. coli” (Nature Communications, 2022).
± gives the standard deviation of the averaged measurements.

Assays:
Assay in all cases: growth (OD600 after 10 h); higher = more growth (less inhibition)
[1] = tested on: E. coli TESEC Alr+ wild-type control; conditions: compound 0.1 mM; raw OD600 reference: median of DMSO wells 0.241, cell-free background 0.041
Method: (§1)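 TESEC Mtb Alr E. coli, or the Alr+ wild-type control, in 384-well plates with Prestwick library compounds at 0.1 mM and 1% DMSO, across arabinose induction levels of 1E3 to 1E7 nM. Growth is read as OD600 after 10 h at 37 °C in triplicate biological replicates.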

[2] = tested on: E. coli TESEC Mtb Alr; conditions: compound 0.1 mM
Method: as §1

[3] = tested on: E. coli TESEC Mtb Asd; conditions: compound 0.1 mM
Method: (§2)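 TESEC E. coli strains in which the native enzyme is deleted and replaced by arabinose-inducible Mtb Asd, DapB, CysH or TrpD, each grown in its selective medium. Strains were screened against the Prestwick library at 0.1 mM and 1% DMSO in 384-well format at low and high arabinose induction. Growth is read as OD600 after 10 h in triplicate.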

[4] = tested on: E. coli TESEC Mtb DapB; conditions: compound 0.1 mM
Method: as §2

[5] = tested on: E. coli TESEC Mtb Alr; conditions: compound 0.1 mM; remark: listed apart in the source
Method: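 TESEC Mtb Alr E. coli (ΔaraC ΔtolC ΔentC Δalr ΔdadX, arabinose-inducible Mtb Alr) or the Alr+ wild-type control strain, grown in defined M9-fructose medium without D-alanine in 96-well plates with Prestwick library compounds at 0.1 mM and 1% DMSO. Low Alr induction is 0.1 µM arabinose and high induction is 10 mM arabinose.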

[6] = arabinose 1000 nM, raw OD600 reference: median of DMSO wells 0.294, cell-free background 0.041
[7] = arabinose 10000 nM, raw OD600 reference: median of DMSO wells 0.264, cell-free background 0.041
[8] = arabinose 100000 nM, raw OD600 reference: median of DMSO wells 0.201, cell-free background 0.041
[9] = arabinose 1000000 nM, raw OD600 reference: median of DMSO wells 0.193, cell-free background 0.041
[10] = arabinose 10000000 nM, raw OD600 reference: median of DMSO wells 0.146, cell-free background 0.041
[11] = arabinose induction (level): High, raw OD600 reference: median of DMSO wells 0.331, cell-free background 0.041
[12] = arabinose induction (level): Low, raw OD600 reference: median of DMSO wells 0.417, cell-free background 0.041
[13] = arabinose induction (level): High, raw OD600 reference: median of DMSO wells […], cell-free background 0.041
[14] = arabinose induction (level): Low, raw OD600 reference: median of DMSO wells 0.227, cell-free background 0.041
[15] = arabinose 100 nM, raw OD600 reference: median of DMSO wells 0.413, cell-free background 0.052
[16] = arabinose 10000000 nM, raw OD600 reference: median of DMSO wells […], cell-free background 0.052

SMILES	growth [1]	growth [2, 6]	growth [2, 7]	growth [2, 8]	growth [2, 9]	growth [2, 10]	growth [3, 11]	growth [3, 12]	growth [4, 13]	growth [4, 14]	growth [5, 15]	growth [5, 16]
COc1cc(-c2ccc(=O)[nH]n2)ccc1OC(F)F [Zardaverine]	0.14 ± 0.0036	0.173 ± 0.0042	0.188 ± 0.013	0.17 ± 0.021	0.171 ± 0.0067	0.147 ± 0.0091	0.211 ± 0.014	0.162 ± 0.014	0.16 ± 0.012	0.176 ± 0.018	0.401 ± 0.0082	0.35 ± 0.011
Cc1c(N(C)C)c(=O)n(-c2ccccc2)n1C [Amidopyrine]	0.242 ± 0.0096	0.28 ± 0.016	0.2721 ± 0.0006	0.225 ± 0.02	0.184 ± 0.0082	0.138 ± 0.0025	0.373 ± 0.017	0.41 ± 0.042	0.21 ± 0.017	0.254 ± 0.056	0.412 ± 0.0055	0.365 ± 0.037
Cn1c(=O)c2c(ncn2CCO)n(C)c1=O [Etofylline]	0.254 ± 0.003	0.283 ± 0.0029	0.276 ± 0.016	0.228 ± 0.011	0.195 ± 0.0066	0.145 ± 0.0023	0.396 ± 0.053	0.425 ± 0.033	0.192 ± 0.0028	0.264 ± 0.098	0.414 ± 0.0083	0.349 ± 0.0046
CC(C)Oc1ccc2c(=O)c(-c3ccccc3)coc2c1 [Ipriflavone]	0.196 ± 0.0047	0.25 ± 0.018	0.231 ± 0.0093	0.186 ± 0.015	0.117 ± 0.02	0.138 ± 0.0016	0.345 ± 0.098	0.4 ± 0.021	0.191 ± 0.018	0.211 ± 0.039	0.402 ± 0.014	0.285 ± 0.012
CN1CCCN=C1/C=C/c1cccc(O)c1 [Oxantel pamoate]	0.216 ± 0.016	0.303 ± 0.013	0.236 ± 0.0088	0.226 ± 0.039	0.141 ± 0.0019	0.189 ± 0.0049	0.282 ± 0.051	0.258 ± 0.009	0.1953 ± 0.0019	0.218 ± 0.019	0.405 ± 0.011	0.326 ± 0.013
